Assay results from PMC4552634, “A New Set of Chemical Starting Points with Plasmodium falciparum Transmission-Blocking Potential for Antimalarial Drug Discovery” (PLoS ONE, 2015).
Out of some 13,000 compounds screened, about 3,200 (25%) showed an effect of 50% or more. Some of the results follow.

Tested on: P. falciparum stage V gametocytes
Design: BacTiter-Glo ATP luminescence viability of purified stage V gametocytes in 384-well plates, per cent inhibition versus DMSO
Conditions: 48 h, 5 µM; inhibitor

Row | SMILES | % Inhibition
1 | Cc1nc(N)nc(N)c1CCCOc1cccc(Cl)c1 [TCMDC-138067] | -4.32%
2 | N#Cc1cccc(NC(=O)Nc2ccc(-c3cccc(-c4nc5ccc(F)cc5[nH]4)c3)cc2)c1 [TCMDC-133199] | 24.35%
3 | Cc1ncccc1-c1cccc2c(NC(=O)Nc3ccc4nccc(N5CCN(C)CC5)c4c3)cccc12 [TCMDC-139369] | -6.373%
4 | CNC(=O)/C=C/c1cc(NC(=O)Nc2cc(C)nc3c(F)cccc23)ccc1OC [TCMDC-140324] | -6.922%
5 | Cc1ccc(CN2CCC(C(=O)Nc3ccc(-c4cc5ccccc5[nH]4)cc3)CC2)o1 [TCMDC-124634] | -0.9664%
6 | COc1cc2ncnc(Nc3ccc4nc(Cc5ccccc5)[nH]c4c3)c2cc1OC [TCMDC-137180] | -12.69%
7 | CS(=O)(=O)c1ccccc1CNC(=O)c1ccc(-c2ccc(-c3nc4cc(C(F)(F)F)ccc4[nH]3)s2)cc1 [TCMDC-132507] | 9.09%
8 | Fc1ccc2nc(-c3cccc(-c4ccc(CN5CCN(c6ccncc6)CC5)cc4)c3)[nH]c2c1 [TCMDC-132918] | 89.6%
9 | O=C(Nc1ccc(Cl)c(Cl)c1)Nc1ccc(F)c([N+](=O)[O-])c1 [TCMDC-125042] | -17.87%
10 | Cc1ccccc1C(O)CNc1ccnc(Nc2cccc(C#N)c2)n1 (stereo not drawn) [TCMDC-136566] | 9.635%
11 | OC(CNC1CCCCC1)Cn1c2ccc(I)cc2c2cc(I)ccc21 (stereo not drawn) [TCMDC-124074] | 101.6%
12 | COC(=O)c1c(C#N)c(OC)cc(O)c1CSC[C@@H](CN1CCCCC1)Nc1nc(-c2ccc([N+](=O)[O-])cc2)cs1 [TCMDC-138652] | -4.34%
13 | N#Cc1ccc2c(c1)CCN(CCC1CCC(NC(=O)/C=C/c3cnc4ccccc4c3)CC1)CC2 (stereo not drawn) [TCMDC-139662] | -42.99%
14 | O=C(NC1CCCc2ccccc21)[C@@H]1CCCN1C(=O)c1ccc(O)c(-c2ccc(Cl)c(Cl)c2)c1 (stereo partly drawn) [TCMDC-140867] | 31.83%
15 | O=C(NCc1ccco1)c1ccc(CN2CCN(C(c3ccccc3)c3ccccc3)CC2)cc1 [TCMDC-140763] | -11.73%
16 | CCOC(=O)CNC(=O)c1cc(=O)c2ccccc2o1 [TCMDC-131778] | 11.83%
17 | Cc1nc(-c2ccccc2)nc(N2CCN(C(=O)c3ccco3)CC2)c1Cc1ccccc1F [TCMDC-124778] | -3.417%

Row | SMILES | % Inhibition
18 | COc1ccc2nccc([C@@H](O)CN3CCC(NCCOc4ccccc4[N+](=O)[O-])CC3)c2c1 [TCMDC-140711] | 39.45%
19 | Cc1cccc2nc(-c3cccc(-c4cccc(CN5CCN(c6ccc(C#N)cn6)CC5)c4)c3)[nH]c12.O=C(O)C(F)(F)F [TCMDC-133118] | 18.89%
20 | CC(C)N1CCC(N(Cc2ccc(-c3ccc(C(F)(F)F)cc3)cc2)C(=O)Cn2c(CCc3cccc(F)c3F)cc(=O)c3ccccc32)CC1 [TCMDC-141141] | 111.4%
21 | CC(C)(C)c1ccc(OCCCON2C(N)=NC(N)=NC2(C)C)c(C(C)(C)C)c1 [TCMDC-131308] | 56.27%
22 | COc1cc2nc(NCCc3ccccc3)nc(NCc3nccs3)c2cc1OC [TCMDC-135436] | 24.41%
23 | CCCCCCCN(Cc1ccc(OC(C)(C)C(=O)OCC)cc1)C(=O)Nc1ccccc1OC(F)(F)F [TCMDC-131918] | 45.53%
24 | COc1ccc2nccc([C@@H](O)CN3CCC(NS(=O)(=O)c4cc5c(cc4Cl)SCC(=O)N5)CC3)c2c1 [TCMDC-141159] | 4.839%
25 | O=C(CCc1cnc[nH]1)Nc1cccc(-c2ccc(-c3nc4ccccc4[nH]3)cc2)c1 [TCMDC-132155] | 31.89%
26 | FC(F)(F)c1cccc(Nc2nc(-c3ccccc3)nc3ncccc23)c1 [TCMDC-125597] | 73.35%
27 | O=C(Nc1ccc2oc(-c3ccc(Cl)cc3Cl)nc2c1)c1ccc([N+](=O)[O-])o1 [TCMDC-123753] | 49.41%
28 | Oc1ccc(Cl)cc1CN1CCC2(CCCN(CC3CCC3)C2)C1 (stereo not drawn) [TCMDC-124637] | -23.05%
29 | CN(C)c1ccc(C=Cc2nc(=O)c3ccccc3o2)cc1 [TCMDC-123870] | 44.95%
30 | Nc1nc(N)c2c(Cl)c(N(Cc3ccccc3)Cc3ccccc3)ccc2n1 [TCMDC-137993] | -38.99%
31 | N#Cc1ccc(-c2ccc(C(=O)NC3CCN(CCN4CCC(c5cn(CCOC6CCCCO6)c6ccccc56)CC4)CC3)cc2)cc1 (stereo not drawn) [TCMDC-138855] | 104.1%
32 | COc1ccc2nccc([C@@H](O)CN3CCC(NCc4ccc5c(c4)nnn5C(C)C)CC3)c2c1 [TCMDC-141011] | -16.76%
33 | COc1cc2nc(NCCn3ccnc3C)nc(NCCc3ccccc3)c2cc1OC [TCMDC-135471] | 66.44%
